# Experimental data: PubChem BioAssay AID1259415 (National Center for Advancing Translational Sciences (NCATS), 2018)
# About 18,000 (4.4%) of roughly 410,000 compounds were called active. Inconclusive results (about 7%) are left out. No stated cut-off is given here; in the data, active means activity change below about -60%; inconclusive means no clear call, values can overlap the other calls; inactive means above about -39%. Only a selection was taken, and actives are over-represented in it overall.
# Assay: qHTS Assay for inhibitors of the human cytomegalovirus (HCMV)
# Details: HFF cells, HCMV-luciferase reporter, 72 h; at 57.5 µM; stronger effect = lower value
# Outline: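 Two compound doses tested in HFFs infected with HCMV-luciferase, MOI 1 PFU/cell, 72 h at 37C. Lysate luminescence read with OneGlo; data normalized against buffer-only and 10uM Salinomycin inhibitor controls.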
# On the % scale 0 is the no-effect control and ±100 the full control effect.
row,Compound,"activity change, negative = inhibition"
1,CC(=O)c1cc(C#N)c(N2CC(C)OC(C)C2)nc1C (stereo not given),-16.2% (inactive)
2,Cc1ccc2nc(CNC(=O)c3ccccc3)[nH]c2c1,61% (inactive)
3,COC(=O)C1=C(C(=O)OC)[C@@H]2N(C)c3ccccc3[C@@]23C[C@@H](C(=O)OC)N(C(C)=O)C3=N1,-27% (inactive)
4,COc1ccc(C(=O)N2CCC(c3nc4ccccc4o3)CC2)cc1,43.5% (inactive)
5,Cc1[nH]n(-c2ccccc2)c(=O)c1/C=N/NC(=O)c1ccoc1C,-99.7% (active)
6,CCOC(=O)C1CCCN(C(=O)c2ccc(N(C)C)cc2)CC1 (stereo not given),14.9% (inactive)
7,CCOc1ccc(NC(=O)CC2C(=O)N(c3cccc(OC)c3)C(=O)N2C2CCCCC2)cc1 (stereo not given),7.53% (inactive)
8,O=C1NC(=Nc2ccc(Cl)cc2)SC1Cc1cccc(Cl)c1Cl (stereo not given),-64.5% (active)
9,COc1ccc(CCNS(=O)(=O)c2cc(-c3cc(C)no3)ccc2C)cc1OC,0% (inactive)
10,Cc1ccc2nc(/C(C#N)=C/c3ccc(-c4ccc(C(=O)OC(C)C)cc4)o3)[nH]c2c1,41% (inactive)
11,COc1ccc2c(CC(=O)N3CCc4cc(OC)c(OC)cc4C3)coc2c1,-13.1% (inactive)
12,O=C(C(=O)N1CCN(c2ccccc2)CC1)c1ccc2c(c1)OCO2,-64.4% (active)
13,COc1ccc(C2CC(=O)N(Cc3ccccc3C)c3c2c(C)nn3-c2nc(C)cc(C)n2)c(OC)c1 (stereo not given),-22.9% (inactive)
14,Cc1cc(C(=O)N2CCC(C(=O)O)CC2)c(C(F)(F)F)o1,0.635% (inactive)
15,Cn1c(=O)c2c(n3c4ccccc4nc13)NC(=O)CC2c1cccc(Cl)c1 (stereo not given),1.23% (inactive)
16,Cc1cccc(Cn2cccc(C(=O)Nc3ccc4c(c3)OCCO4)c2=O)c1,-12.1% (inactive)
17,CCCCn1c(=N)c(S(=O)(=O)c2ccccc2)cc2c(=O)n3cccc(C)c3nc21,12.5% (inactive)
18,O=C(c1c(F)cccc1F)N1CCN(c2ncc(Br)cn2)CC1,2.5% (inactive)
19,CCC1CCCCN1CCCNC(=O)c1cc2c(Cl)nc3ccccc3c2s1 (stereo not given),-99.5% (active)
20,O=C1C=CN2CCCC2CC1 (stereo not given),-5.48% (inactive)
21,COc1ccc2c(Sc3ccc(C)cc3)c(C(=O)NC(C)c3ccccc3)[nH]c2c1 (stereo not given),-4.72% (inactive)
22,Cc1ccc(Cn2nnc3c(=O)[nH]c(C4CCN(S(=O)(=O)/C=C/c5ccccc5)CC4)nc32)cc1,48.5% (inactive)
23,Cn1c(=O)c2c(SCC(=O)N3CCOCC3)nc(C3CC3)nc2n(C)c1=O,-3.56% (inactive)
24,N#Cc1ccccc1NC(=O)COc1c(Br)cc(Br)c2cccnc12,85.2% (inactive)
25,O=C(NCc1ccccc1)c1ccc(S(=O)(=O)Nc2cccc(C(F)(F)F)c2)cc1,-62% (active)
